Source: PubChem
Shown are actives, neighbours in structure and some others; about 2.4% of the full set was active somewhere.
D2 PAM-1: positive allosteric modulators of human D2 dopamine receptor; P14416; HEK293 T-REx D2, calcium flux, EC20 dopamine potentiation; potentiation, % at 10 µM; hit rate 0.34% among 340,000; AID 485347;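 active = potentiation over 3 SD above the plate norm, cut at about 30% in these data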
Target sequence (P14416 whole entry, looked up): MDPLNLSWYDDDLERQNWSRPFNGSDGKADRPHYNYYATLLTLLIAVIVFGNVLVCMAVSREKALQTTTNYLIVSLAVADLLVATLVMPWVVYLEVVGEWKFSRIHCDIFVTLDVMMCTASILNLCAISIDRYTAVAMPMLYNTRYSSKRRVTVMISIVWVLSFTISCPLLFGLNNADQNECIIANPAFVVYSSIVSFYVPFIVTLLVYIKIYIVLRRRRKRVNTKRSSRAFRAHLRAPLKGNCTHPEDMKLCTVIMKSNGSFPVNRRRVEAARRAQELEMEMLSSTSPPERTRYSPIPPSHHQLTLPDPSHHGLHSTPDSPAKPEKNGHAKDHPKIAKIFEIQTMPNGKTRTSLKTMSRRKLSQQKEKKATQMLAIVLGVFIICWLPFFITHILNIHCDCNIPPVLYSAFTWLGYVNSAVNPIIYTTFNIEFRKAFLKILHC
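Tetracycline-induced HEK293 T-REx cells force-coupled to calcium signalling expressed D2; compounds were pin-added after a 10 s baseline, read kinetically 180 s, then an EC20 dopamine challenge followed with a further 180 s calcium read.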
D2 PAM-2: positive allosteric modulators of human D2 dopamine receptor | potentiation, % (test concentration not listed) | DiscoveRx D2 beta-arrestin cells, luminescence, 90 min; 100% = 57 uM dopamine signal | hit rate 0.23% among 360,000 | AID 624464; in the data active = potentiation above about 50%; inconclusive = mostly about 30% to 49%
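D2 cells co-treated with compound plus 50 nM dopamine (EC20) for 90 min at 37 deg C to detect potentiation. Beta-arrestin recruitment was read as enzyme-fragment luminescence after 1 h at ambient temperature. Full response was set by 57 uM dopamine.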
D2 antag: antagonists of human D2 dopamine receptor. hit rate 2% among 340,000. AID 485344. HEK293 TREx D2 cells, calcium flux, dopamine EC80. inhibition, % at 10 µM; in the data active = inhibition above about 30%; inactive = below that, where a call was filed
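Antagonism is scored as inhibition of an EC80 dopamine-evoked calcium signal in a force-coupled, tetracycline-inducible HEK293 T-REx D2 line, with compound present 180 s before agonist.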
D2 ag-1: agonists of human D2 dopamine receptor (beta-arrestin). P14416. DiscoveRx PathHunter D2 beta-arrestin, luminescence, 90 min; 100% = 57 uM dopamine signal. hit rate 0.084% among 360,000. activation, % (test concentration not listed); in the data active = activation above about 40%; inconclusive = between about 15% and that limit
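DiscoveRx PathHunter D2 beta-arrestin cells (2,100/well) attached overnight, then compound-stimulated 90 min at 37 C in HBSS/10 mM HEPES/0.1% Tween-20 buffer; beta-galactosidase complementation read by luminescence after 1 h at ambient temperature. Dopamine 57 uM final (EC100) as control.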
D2 ag-2: agonists of human D2 dopamine receptor | activation, % at 2 µM | HEK293 T-REx D2 cells, calcium flux agonist mode | hit rate 0.53% among 340,000 | P14416;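 active = activation over 3 SD above normal in the single-dose calcium agonist read, cut at about 30% in these data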
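Tetracycline-induced HEK293 Trex cells with D2 receptor force-coupled to calcium signaling, plated overnight at 30 C and loaded with no-wash calcium dye. Calcium flux read kinetically for 180 s after compound addition; responses flag agonists.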
Numbers stand for hits; 0 = inactive; ? = inconclusive; - = not tested or not shown.

SMILES	D2 PAM-1	D2 PAM-2	D2 antag	D2 ag-1	D2 ag-2
COc1cc(OC)c2c(-c3ccccc3)cc(=O)oc2c1C(CC(=O)N1CCOCC1)c1ccc(N(C)C)cc1 (centres undefined)	0	0	31	0	0
Nc1ncc(Br)cc1S(=O)(=O)NCCC(=O)NCc1ccc(F)cc1	0	0	0	0	0
COc1ccc(OC)c(NC(=O)CNC(c2ccccc2)c2ccccc2)c1	0	0	31	0	0
CCCn1c(C(=O)OC)cc2c1ccn2-c1ccc(F)cc1	32	0	0	0	0
N#CCSc1ccc2nc(-c3ccccc3)cn2n1	0	0	0	0	0
CCN(CC)CC#CCC(O)(c1ccccc1)c1ccc(Br)cc1 (centres undefined)	0	0	34	0	0
CC(C)(CN1CCN(Cc2ccccc2)CC1)NS(=O)(=O)c1ccccc1	0	0	40.7	0	0
COc1cccc(-c2ncc3ccccc3c2COC(=O)c2cccs2)c1	0	0	0	0	0
Oc1c(CN2CCN(c3ccccc3)CC2)cc(Br)c2cccnc12	0	0	59.3	0	0
CCCO/N=C1/C(=O)N(c2ccccc2)c2ccccc21	0	0	0	0	0
COc1ccc(NC(=O)CCCc2ccccc2)c(OC)c1	0	0	0	0	0
Cc1ccccc1NS(=O)(=O)c1ccc(C)c(NS(C)(=O)=O)c1C	0	0	33	0	0
CCCOc1ccc(-c2c(C(=O)N/N=C/c3ccc(C)o3)nnn2-c2nonc2N)cc1	90	0	0	0	0
O=C(NC1CCCCC1)c1cc(-c2ccc(F)cc2)on1	39	0	0	0	0
CCOc1cc(C(=O)NN2CCOCC2)cc(OCC)c1OCC	0	0	36	0	0
COc1ccc(CN2CCN(c3ccccc3OC)CC2)c(OC)c1	0	0	91	0	0
COc1cc(Nc2cc(C)nc3ncnn23)cc(OC)c1	0	0	0	0	0
COc1ccc2cc(CN(CCc3ccccc3)Cc3nnnn3CC3CCCO3)c(=O)[nH]c2c1 (centres undefined)	0	0	0	0	0
CSCCC(NC(=O)c1ccco1)C(=O)N1CCN(C(c2ccccc2)c2ccccc2)CC1 (centres undefined)	0	0	34	0	0
O=c1oc2c(CN3CCOCC3)c(O)ccc2c2c1CCC2	0	0	0	0	0
Cc1csc2c(N3CCN(C(=S)Nc4ccc(C(F)(F)F)cc4)CC3)ncnc12	0	0	0	0	0
CCNc1nc(NCC)nc(N(C#N)C(C)C)n1	0	0	0	0	0
COc1cccc(CNS(=O)(=O)c2ccc3c(c2)N(C(C)=O)CCO3)c1	0	0	61.4	0	0
O=C(O)CC(c1ccc(OC2CCCC2)cc1)N1C(=O)c2ccccc2C1=O (centres undefined)	0	0	0	0	0
CCOC(=O)C1CCCN(C(=O)c2cc(-c3ccncc3)nc3ccccc23)C1 (centres undefined)	0	0	0	0	0
SMILES	D2 PAM-1	D2 PAM-2	D2 antag	D2 ag-1	D2 ag-2
CCc1cccc(NC(=O)COC(=O)/C=C/c2cccs2)c1	0	0	31.2	0	0
COc1cccc(CNC(=O)CN2C(=O)CSc3c2c(C)nn3-c2ccccc2)c1OC	0	-	-	-	0
CN1CCN(C(=O)CSc2nc(-c3cccs3)ccc2C#N)CC1	37	0	0	0	0
CC(C)c1ccc(NC(=O)C2CC(=O)N=C(N)S2)cc1 (centres undefined)	0	109	0	?	0
COc1ccc(OCC(=O)NCCCN2CCOCC2)cc1	0	0	31.7	0	0
COc1cc2c(cc1OC)CN(C(=O)CN1C(=O)c3ccc([N+](=O)[O-])cc3C1=O)CC2	0	60	0	0	0
CCC(=O)c1ccc(OCC(=O)NCCCN2CCOCC2)cc1	-	0	-	0	-
C=CCOC(=O)C1=C(C)OC(N)=C(C#N)C1c1c(C)nn(-c2ccccc2)c1Cl (centres undefined)	0	0	44	0	0
COc1cc(CN2CCCC(CO)(Cc3ccccc3F)C2)ccc1O (centres undefined)	0	0	0	0	0
Cc1cc(OCC(=O)NCCN2CCOCC2)c2c(C)c(C)c(=O)oc2c1	33.3	0	0	0	0
O=C(CN1C(=O)C2(SCC(=O)N2c2ccccc2)c2ccccc21)NCc1ccccc1 (centres undefined)	0	-	-	-	0
O=[N+]([O-])c1ccccc1S(=O)(=O)N(CC(O)CN1CCCCC1)c1ccccc1 (centres undefined)	0	0	0	0	0
CC1CN(CC(O)COc2ccc(C(=O)c3ccccc3)cc2)CC(C)O1 (centres undefined)	-	0	-	0	-
CN(CCC#N)C(=O)COC(=O)c1ccc(Cl)cc1O	0	0	47	0	0
O=C(Nc1c[nH]c(=O)[nH]c1=O)c1ccccc1Br	0	0	0	0	0
CN1C(=O)/C(=C2\SC(=S)N(C(CCC(=O)O)C(=O)O)C2=O)c2ccccc21 (centres undefined)	0	0	0	0	0
CCOc1ccc(N(C(=O)Cn2nnc3ccccc32)C(C(=O)NC(C)(C)CC)c2cccn2C)cc1 (centres undefined)	0	0	0	0	0
Cc1ccc(C(C)C)c(OCCN(C)C)c1	0	0	0	0	0
Cn1c(Nc2ccc(Cl)cc2)cc(=O)n(C)c1=O	0	0	0	0	0
O=C(NCC(c1ccco1)N1CCc2ccccc21)c1ccccc1 (centres undefined)	0	0	0	0	0
Cc1ccccc1SCC(=O)Nc1cc(S(=O)(=O)N2CCOCC2)ccc1N1CCOCC1	0	0	-	0	-
CC(Sc1ncccn1)C(=O)Nc1ccc2c(c1)OCCO2 (centres undefined)	-	0	-	0	-
CCn1c2ccccc2c2cc(CNCc3ccc(OC)cc3OC)ccc21	0	0	35.0	0	0
CCOC(=O)c1ccc(NC(=O)CC2C(=O)OCCN2CC)cc1 (centres undefined)	0	0	48	0	0
Cc1ccc(NC(=O)C2CCN(C(=O)c3ccc(F)cc3)CC2)nc1	0	0	0	0	0
COC(=O)[C@H](CC(C)C)NS(=O)(=O)c1ccccc1	0	0	0	0	0
Cc1c(C(=O)Nc2cccc(S(=O)(=O)N3CCOCC3)c2)oc2ccc(Br)cc12	-	0	-	0	-
Cc1ccc(NC(=O)c2noc(C(C)C)c2[N+](=O)[O-])cc1	0	0	51	0	0
